PubChem BioAssay (Tox21)
Results filed as inconclusive are left out. The source made the active and inactive calls. The call rests on the fitted dose curve; in most records, active means well fitted cell-killing curve with a large enough effect in the repeat runs; inconclusive means weak or mixed curves, or effect the other way; inactive means flat fitted curve, though single readings scatter.

assay: qHTS RealTime-Glo MT Cell Viability Assay in HEK293 cells - 24 hour (AID 1224886); details: RealTime-Glo luminescence; series mostly up to 76.8 µM; further: top concentration of the series differs between compounds; nearly all actives have a fitted effect of over 50% in size
Outline: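 Quantitative high-throughput screen of the Tox21 10K library in HEK293: cells and RealTime-Glo reagents plated together, compound added at 5 h, luminescence monitored through 40 h at 37 C.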

Structure (SMILES)	outcome
N=C(N)S(=O)O	inactive
CC[C@@]1(c2ccccc2)NC(=O)N(C)C1=O	inactive
CC(=O)Oc1ccc(C(C)=O)cc1	inactive
Cc1ccc(N)nc1	inactive
CCCOc1ccc(C(=O)OCCN(CC)CC)cc1N	inactive
CCCCCCC(O)CO (stereo not drawn)	inactive
CC(=O)OC/C=C(/C)CCC=C(C)C	inactive
CC(C)(C)OC(=O)c1ccccc1C(=O)O	inactive
CC1=C(O)C(=O)CO1	inactive
O=C(O)Cc1ccccc1Oc1ccc(Cl)cc1Cl	inactive
O=c1c(O)c(O)c1=O	inactive
NCC1CCC(C(=O)Oc2ccc(CCC(=O)O)cc2)CC1 (stereo not drawn)	inactive
Cc1cc(=O)oc2cc(O[C@@H]3SC[C@@H](O)[C@H](O)[C@H]3O)ccc12	inactive
CO/N=C(\C(=O)O)c1csc(NC(=O)CCl)n1	inactive
C=CCN1CCc2nc(N)sc2CC1	inactive
COc1ccc2cc(CCC(C)=O)ccc2c1	inactive
CCCCCCCCC1CO1 (stereo not drawn)	inactive
Cc1nc2ccc(Cl)cc2[nH]1	inactive
CC(C)c1cc(C(C)C)cc(C(C)C)c1	inactive
COC(=O)c1ccc(NC(C)=O)cc1OC	inactive
O=S(=O)(O)c1ccc(Cl)cc1	inactive
C=COCCCCO	inactive
C/C(=N\O)c1ccc(OCC(=O)N2CCCCC2)cc1	inactive
Cc1cccc(N)n1	inactive
CCCCCCCCCCCC(C)=O	inactive
CN(C)CCc1c[nH]c2ccc(C[C@H]3COC(=O)N3)cc12	inactive
CC(=O)/C=C/C=C1/C2CCC(C2)C1(C)C (stereo not drawn)	inactive
Cc1ccc(O)c([N+](=O)[O-])c1	inactive
